{"source": "PubChem BioAssay (NCATS)", "note": "Records with an inconclusive call do not appear. Unmarked numbers belong to inactive results. The call rests on the fitted dose curve; in most records, active means well fitted cell-killing curve with a large enough effect; inconclusive means small, poorly fitted or top-dose-only effect; inactive means no such curve, though single readings can be large or run the other way.", "data": [{"assay": "qHTS of pediatric cancer cell lines to identify multiple opportunities for drug repurposing: Primary screen for Rh41 cells (AID 1347108);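 further: luminescence drop marks cytotoxic hits; nearly all actives have a fitted effect of over 70% in size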", "settings": "Rh41 rhabdomyosarcoma viability, CellTiter-Glo luminescence, 48 h; series mostly up to 46 µM; activity change, negative = cytotoxic: at the top concentration", "summary_of_the_method": "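CRCs from 8- or 11-point titrations (lowest final 0.59 nM NPC, 0.78 nM MIPE). Cell viability: CellTiter-Glo after 48 h incubation, 15 min room-temperature development, luminescence imaging.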", "values": [{"smiles": "NS(=O)(=O)c1cc2c(cc1Cl)NC(CSCc1ccccc1)=NS2(=O)=O", "activity change, negative = cytotoxic": "8.33%"}, {"smiles": "Cc1ccc(C(C)C)cc2c(C)ccc1-2", "activity change, negative = cytotoxic": "31.7%"}, {"smiles": "Cc1c(Cl)cccc1Nc1ccccc1C(=O)O", "activity change, negative = cytotoxic": "8.75%"}, {"smiles": "C#CCN(C)Cc1ccccc1", "activity change, negative = cytotoxic": "28.1%"}, {"smiles": "CN(C)CCOC(C)(c1ccccc1)c1ccccn1", "note": "(stereo not drawn)", "activity change, negative = cytotoxic": "20.9%"}, {"smiles": "CC1=C(CC(=O)O)c2cc(F)ccc2/C1=C\\c1ccc(S(C)=O)cc1", "note": "(stereo not drawn)", "activity change, negative = cytotoxic": "8.83%"}, {"smiles": "CC(C)C(=O)c1c(C(C)C)nn2ccccc12", "activity change, negative = cytotoxic": "42.8%"}, {"smiles": "CC(=O)Nc1ccc(/C=N/NC(N)=S)cc1", "activity change, negative = cytotoxic": "10%"}, {"smiles": "NC1CCN(c2cccc(Cl)n2)CC1", "activity change, negative = cytotoxic": "15.6%"}, {"smiles": "Cc1cccc(C)c1NC(=O)CN(CC(=O)O)CC(=O)O", "activity change, negative = cytotoxic": "21%"}, {"smiles": "CC(C)(C)C(=O)NCCCC(=O)O", "activity change, negative = cytotoxic": "21.6%"}, {"smiles": "C[C@@H](O)[C@H](N)C(=O)O", "activity change, negative = cytotoxic": "10.6% [at 16.1 µM]"}, {"smiles": "CC(O)CN(CCN(CC(C)O)CC(C)O)CC(C)O", "note": "(stereo not drawn)", "activity change, negative = cytotoxic": "25%"}, {"smiles": "Cc1cccc(Nc2cc(Cl)nc(SCC(=O)O)n2)c1C", "activity change, negative = cytotoxic": "39.1%"}, {"smiles": "O=S(=O)(O)c1cc(I)c(O)c2ncccc12", "activity change, negative = cytotoxic": "25.2%"}, {"smiles": "Cc1cc(CC(=O)O)n(C)c1C(=O)c1ccc(Cl)cc1", "activity change, negative = cytotoxic": "30.9%"}, {"smiles": "CCCCc1ncc(/C=C(\\Cc2cccs2)C(=O)O)n1Cc1ccc(C(=O)O)cc1", "activity change, negative = cytotoxic": "22.5%"}, {"smiles": "NS(=O)(=O)c1cc2c(cc1C(F)(F)F)NC(Cc1ccccc1)NS2(=O)=O", "note": "(stereo not drawn)", "activity change, negative = cytotoxic": "20.5%"}, {"smiles": "CN(C)CCCO[C@@H]1[C@H]2OC(C)(C)O[C@H]2O[C@@H]1C(O)CO", "note": "(stereo partly drawn)", "activity change, negative = cytotoxic": "33.1%"}, {"smiles": "O=c1cc[nH]c(=O)[nH]1", "activity change, negative = cytotoxic": "39%"}, {"smiles": "Cn1c(=O)c2c(ncn2CC2OCCO2)n(C)c1=O", "activity change, negative = cytotoxic": "28.7%"}, {"smiles": "N[C@@H](CSSC[C@H](N)C(=O)O)C(=O)O", "activity change, negative = cytotoxic": "8.25% [at 0.597 µM]"}, {"smiles": "Nc1ccc(S(=O)(=O)Nc2ccc(Cl)nn2)cc1", "activity change, negative = cytotoxic": "4.26%"}]}]}
